Data as given in PubChem BioAssay AID504937 (National Center for Advancing Translational Sciences (NCATS), 2011).
The campaign covered roughly 340,000 compounds. About 20 (0.006%) were called active. Where a call stands in place of a potency, no number is given. Calls come from the whole dose curve; as a rule, active = well fitted inhibition curve with a large enough effect; inconclusive = small, poorly fitted or top-dose-only effect; inactive = no such curve, though single readings can be large or run the other way. The sample as a whole holds a higher share of actives than the screen did.

These compounds were tested against Sphingomyelin phosphodiesterase (Homo sapiens) (UniProt P17405) (assay: Inhibitors of Secretory Acid Sphingomyelinase (S-ASM): qHTS). Conditions: placental ASM, HMU-PC fluorogenic substrate, 60 min; series mostly up to 57.5 µM.
Sphingomyelin phosphodiesterase (Homo sapiens), sequence (P17405 47-631 limits assumed): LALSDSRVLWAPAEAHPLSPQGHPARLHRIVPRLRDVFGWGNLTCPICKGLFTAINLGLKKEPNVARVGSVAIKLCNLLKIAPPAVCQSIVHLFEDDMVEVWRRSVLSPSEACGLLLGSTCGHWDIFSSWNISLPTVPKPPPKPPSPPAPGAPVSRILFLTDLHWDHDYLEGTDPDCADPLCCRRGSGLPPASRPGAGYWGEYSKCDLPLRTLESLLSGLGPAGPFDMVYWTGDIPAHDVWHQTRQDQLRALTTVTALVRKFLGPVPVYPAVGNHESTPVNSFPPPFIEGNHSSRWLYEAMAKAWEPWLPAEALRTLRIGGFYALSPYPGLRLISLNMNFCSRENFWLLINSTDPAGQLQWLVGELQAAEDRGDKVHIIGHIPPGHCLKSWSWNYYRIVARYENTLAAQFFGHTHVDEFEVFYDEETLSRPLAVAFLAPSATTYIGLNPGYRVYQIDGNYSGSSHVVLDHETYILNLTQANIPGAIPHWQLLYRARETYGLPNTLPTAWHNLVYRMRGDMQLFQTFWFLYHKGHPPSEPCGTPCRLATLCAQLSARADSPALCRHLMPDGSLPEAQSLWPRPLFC
Excerpt: Atherosclerosis is the underlying process for cardiovascular disease and thus is a major contributor to disease burden in the population. […] Thus, selective small molecule inhibitors of S-ASM should block LDL modification and reduce aortic LDL retention and may serve as new agents for the treatment of atherosclerosis. In a collaboration between National Heart, Lung, and Blood Institute and the NCGC a high-throughput amenable screen was developed to identify potent and selective small molecule inhibitors of S-ASM. This enzymatic, fluorescent screen uses an ASM enzyme preparation derived from human placenta and was tested against the NIH Molecular Libraries Small Molecule Repository (MLSMR). NIH Chemical Genomics Center [NCGC] NIH Molecular Libraries Probe Centers Network [MLPCN] MLPCN Grant: MH093173-01 Assay Submitter (PI): Alan Remaley, National Heart, Lung, and Blood Institute and Wei Zhen, NIH Chemical Genomics Center
Two microliters of ASM enzyme (1:150 dilution from stock) are dispensed in 1536-well plate. 23 nL of compound and control are pinned into assay plate using the Kalypsys pintool. The plates are then incubated for 10 minutes at ambient room temperature. Then, 2 uL of the flurogenic substrate, HMU-PC0, (9 uM final) are added to the plate. An incubation for 60 minutes takes place at 37 masculineC. After that, 4 uL of stop solution is added to raise the pH to 10 to end the kinetic reaction. Plate is read on ViewLux, with detection set at Ex = 386 (10) nm and Em = 447 (10) nm.
Potency is the fitted concentration of half-maximal effect.

Row | SMILES | Potency
1 | COc1ccc2c(C)c(CCC(=O)NC3CC3)c(=O)oc2c1C | inactive
2 | Cc1c(C(C)CCCO)oc(=O)c2c1Oc1c(C)c(C(C)C[C@@H](C)O)oc(=O)c1C2 (some centres undefined) | inactive
3 | N#C[C@]1(S(=O)(=O)c2ccccc2)C[C@@H]2ON=C(c3cccc(Br)c3)[C@@H]2C1 | inactive
4 | COC(=O)c1sccc1-n1cccc1C(=O)C(=O)N1CCCCC1 | inactive
5 | CCCn1c(C)cc(C(=O)COC(=O)c2c(C)nn(-c3ccccc3)c2C)c1C | inactive
6 | Cc1c(Cl)cccc1NC(=O)Nc1ccc(C(=O)N2CCCC2)cc1 | inactive
7 | CCOC(=O)c1c(C2CC2)csc1NC(=O)CSCc1c(C)noc1C | inactive
8 | COc1cc(/C=C2\SC(=S)N(Nc3ncc(C(F)(F)F)cc3Cl)C2=O)cc(OC)c1OC | 28.2 µM (active)
9 | CC(C)CN(C(=O)c1cccc(S(=O)(=O)N2CCCCC2)c1)C1CCS(=O)(=O)C1 (centres undefined) | inactive
10 | Cc1ccc2c(c1)nnc1nnc(SCC(=O)O)n12 | inactive
11 | COc1ccc(N2C(=O)CCC(C(=O)N(C)C3CCCCC3)C2c2ccc(OC)c(OC)c2)cc1 (centres undefined) | inactive
12 | COc1nc(OC)nc(N(C)CCO)n1 | inactive
13 | Cc1ccc(N(C(=O)CNC(=O)c2ccco2)C(C(=O)NC2CCCC2)c2ccncc2)cc1 (centres undefined) | inactive
14 | COc1cccc(NC(=O)CSc2nnc(Cc3ccc(OC)c(OC)c3)o2)c1 | inactive
15 | COCc1c(C(=O)N/N=C(\C)c2ccncc2)nnn1-c1nonc1N | inactive
16 | O=[N+]([O-])c1ccc(S(=O)(=O)Nc2cccc(-c3ccc(N4CCCC4)nn3)c2)cc1 | inactive
17 | CC1CCN(c2ccc(S(=O)(=O)Nc3cc(C(=O)O)cc(C(=O)O)c3)cc2[N+](=O)[O-])CC1 | inactive
18 | CCOc1ccc(-c2nc(C)sc2CC(=O)O)cc1 | inactive
19 | COC(=O)C1=CN(c2ccc(F)c(F)c2)C=C(C(=O)OC)C1c1ccc([N+](=O)[O-])cc1 | inactive
20 | O=C(N/N=C/c1cccc2cccnc12)[C@H]1C[C@@H]1c1ccccc1 | inactive
21 | CSc1nc(C)nc(C2CC2)c1C#N | inactive
22 | CS(=O)(=O)N1CCN(CC(=O)NC2CCCC2)CC1 | inactive

Row | SMILES | Potency
23 | COc1cc(OC)cc(C(=O)Nc2nnc(SCC(=O)NCC3CCCO3)s2)c1 (centres undefined) | inactive
24 | COC(=O)C1=C(C)N(C)C(C)=C(C(=O)OC)C1c1cccc(Br)c1 | inactive
25 | O=C(CCN1C(=O)COc2ccccc21)NCCCN1CCN(c2ccc(F)cc2)CC1 | inactive
26 | Cc1ccc(S(=O)(=O)N2CCC(C(=O)OCC(=O)N3CC(=O)Nc4ccccc43)CC2)cc1 | inactive
27 | O=C(c1ccc(F)cc1)N1CCC(C(=O)N2CCN(S(=O)(=O)c3ccccc3Br)CC2)CC1 | inactive
28 | C=CCN1C(=O)c2ccc(C(=O)N3CCC(C(=O)OCC)CC3)cc2C1=O | inactive
29 | Cc1cccc(NC(=O)N(Cc2cc3cc(C)cc(C)c3[nH]c2=O)CC2COCCO2)c1 (centres undefined) | inactive
30 | COc1ccccc1CCNC(=O)CSc1nnc2ccc(-c3cccnc3)nn12 | inactive
31 | Cc1cccc(OC(C)C(=O)N2CCc3ccccc3C2)c1 (centres undefined) | inactive
32 | COc1cc2c(cc1OC)C(Cc1cc(OC)c(OC)cc1[N+](=O)[O-])=NCC2 | inactive
33 | COc1ccc(NC(=O)NN2CCN(C)CC2)c(OC)c1 | inactive
34 | COC(=O)c1ccc(CN2CCCC(C(=O)Nc3cccc(-n4cnnn4)c3)C2)cc1 (centres undefined) | inactive
35 | COc1ccc([C@H]2CC(=O)C=C(c3ccc(OC(F)(F)F)cc3)C2)cc1OC | inactive
36 | Cc1cccc(C(=O)O)c1[N+](=O)[O-] | inactive
37 | O=C(COc1ccc(F)cc1Br)NCC1COc2ccccc2O1 (centres undefined) | inactive
38 | CC(=O)N1c2ccc(S(=O)(=O)N(C)CC(=O)N(C)Cc3ccccc3)cc2CC1C (centres undefined) | inactive
39 | CC(=O)NNC(=O)c1csc(Cc2c(Cl)sc3ccc(Cl)cc23)n1 | inactive
40 | CCOc1ccc(CCNC(=O)COC(=O)CCS(=O)(=O)c2ccc(C)cc2)cc1OCC | inactive
41 | O=C(Cn1cc(/C=N/NC(=O)c2cccc(C(F)(F)F)c2)c2ccccc21)Nc1ccc(F)cc1 | inactive
42 | CC(=O)OCC1(O)CC23CCC4c5ccoc5CCC4(C)C2CCC1C3 (centres undefined) | inactive
43 | COC(=O)c1c(C(=O)OC)c2n(c1C)CCS2 | inactive
44 | O=C(CNc1cccc(S(=O)(=O)N2CCCCC2)c1)Nc1ccccc1F | inactive

Row | SMILES | Potency
45 | Cc1cccc(NC(=S)N(CCN(C)C)C(C)c2ccco2)c1 (centres undefined) | inactive
46 | CC1(C)CC(=O)C=C(NCCN2CCNCC2)C1 | inactive
47 | Cn1c(=O)c2c(n(Cc3ccccc3)c1=O)NC(=O)C2CC(=O)N1CCc2ccccc2C1 (centres undefined) | inactive
48 | CS(=O)(=O)N1CCc2cc(C(=O)Nc3ccccc3Br)ccc21 | inactive
49 | CC1C(=O)N2CCCc3cc(S(=O)(=O)NCc4ccc(F)cc4)cc1c32 (centres undefined) | inactive
50 | COc1cccc(C(=O)CC(=O)C(=O)Nc2ccc([N+](=O)[O-])cc2C)c1 | inactive
51 | CC[C@@]12C(=O)N(c3ccccc3)C(=O)N1[C@H](c1ccc(Br)cc1)[C@@H]1C(=O)N(C(C)(C)C)C(=O)[C@@H]12 | inactive
52 | CC1CN(S(=O)(=O)c2ccccc2)C(C)CN1S(=O)(=O)c1ccccc1 (centres undefined) | inactive
53 | N#C/C(C(=O)N1CCOCC1)=C1/SC(Cc2ccc(F)cc2)C(=O)N1c1ccccc1 (centres undefined) | inactive
54 | Cc1cccc(-[n+]2c(-c3cccc(Br)c3)[nH]c3nc4ccccc4nc32)c1 | inactive
55 | COc1cccc(CNC(=O)CCN2C(=S)NC(C)(C)CC2C)c1 (centres undefined) | inactive
56 | O=C1c2ccccc2C2=Nc3ccccc3SC(c3ccccc3F)C12 (centres undefined) | inactive
57 | Cc1ccc(N(C(=O)c2snc(C(N)=O)c2N)C(C(=O)NCC2CCCO2)c2c[nH]c3ccccc23)cc1 (centres undefined) | inactive
58 | CCOc1ccc(NC(=O)CN(C)CC(=O)Nc2cccc(Cl)c2C)cc1OCC | inactive
59 | CC(=O)OCC(=O)C1(O)CCC2C3CC(C)C4=CC(=O)CCC4(C)C3C(O)CC21C (centres undefined) | inactive
60 | COc1ccc(C(=O)N(C)CC(O)c2ccccc2)cc1OC1CCN(C(C)=O)CC1 (centres undefined) | inactive
61 | COCCN1C(=O)C(=O)/C(=C(/O)c2ccc(S(=O)(=O)N3CCCCC3)cc2)C1c1ccc(OC)c(OC)c1 (centres undefined) | inactive
62 | COc1cccc(NC(=O)N2CCC(NC(=O)C(Cc3cccc(C)c3)NC(C)=O)CC2)c1 (centres undefined) | inactive
63 | CCOC(=O)c1ccccc1NC(=S)N1CCC(C(N)=O)CC1 | inactive
64 | COC(=O)c1c(C)oc(C)c1S(=O)(=O)NCc1ccc(Cl)cc1 | inactive
